One experiment concerns the target Albumin (Bos taurus) (UniProt P02769). Briefly: bovine serum albumin binders on microarray, profiling panel, artefact control for SMM control protein annotation, biochemical, small-molecule microarray, Alexa647 label, 635/667 nm fluorescence (AID 1118).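 Note: score merges 667 nm emission intensity and signal-to-noise per printed compound spot.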 The note with it: BSA-A647 binding, fluorescence 635 nm, higher = more signal.
The nature of experiment [1]: small-molecule microarray binders of probe aXIP, primary screen, biochemical, NeuroSMM set, 635/667 nm fluorescence (AID 1119).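 Note: probe is the protein aXip251-270 applied at 1 µg/mL to compound-printed slides; binding of probe to printed compounds measured as 667 nm fluorescence plus signal to noise.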 The note with it: higher = more signal, called active from +8 up or from −8 down.
The nature of experiment [2]: small-molecule binders of probe aNOTCH3, primary screen, biochemical, small-molecule microarray, 635/667 nm fluorescence (AID 1120).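 Note: probe is a biotin-tagged antibody raised against NOTCH3 rather than NOTCH3 protein; score merges spot fluorescence near 667 nm with spot signal to noise.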 As to conditions: higher = more signal.
Experiment [3] in a line: small-molecule binders of probe aNOTCH2, primary screen, biochemical, small-molecule microarray, 635/667 nm fluorescence (AID 1121).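 Note: score merges feature fluorescence read at 667 nm with its signal to noise.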 The note with it: higher = more signal.
Experiment [4] addresses Carbonic anhydrase 2 (Homo sapiens) (UniProt P00918). Briefly: CAII small-molecule binders, profiling panel, biochemical, small-molecule microarray, Alexa647-labelled CAII (AID 1122). As to conditions: CAII-A647 binding fluorescence, higher = more signal.
Experiment [5] is described as follows: COS7 lysate on small-molecule microarray, probe aHis, 635 nm (AID 1123).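 Note: z-score combines 667nm fluorescence intensity with signal-to-noise per printed compound spot.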 As to conditions: COS7 cell lysate, fluorescence, higher = more signal.
Experiment [6] in a line: compound binding in COS7 lysate, probe aLAP1, primary screen, cell lysate, small-molecule microarray (AID 1124).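 Note: lysate comes from COS7 cells expressing LAP1 and is applied at 0.3 µg/mL; score merges spot fluorescence near 667 nm with signal-to-noise over triplicate slides.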 As to conditions: probe aLAP1, fluorescence, higher = more signal.
A further experiment has as its system Sam68 (KHDRBS1). Briefly: Sam68 small-molecule binders, primary screen, biochemical, small-molecule microarray, 635 nm fluorescence (AID 1125).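 Note: score merges 667 nm channel intensity with signal to noise over triplicate slides.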 As to conditions: small-molecule microarray binding, higher = more signal.
Experiment [7] concerns Chordin-like protein 2 (CHRDL2). Description: CHRDL2 small-molecule binders, primary screen, biochemical, small-molecule microarray, 635 nm fluorescence (AID 1126).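 Note: printed compound slides probed with Chrdl2 protein at 4 µg/mL for 1 h at 4 C; score merges 667 nm emission intensity with signal to noise over three replicate slides.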 As to conditions: small-molecule microarray binding, fluorescence 635 nm; higher = more signal.
Experiment [8] addresses Concanavalin-A (Canavalia ensiformis) (UniProt P02866). Description: ConA small-molecule binders, primary screen, artefact control for SMM control protein annotation, biochemical, small-molecule microarray, Alexa647 label, 635 nm (AID 1127).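 Note: z combines 667 nm emission intensity with signal-to-noise across three replicate slides.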 The note with it: ConA-A647 binding fluorescence, higher = more signal.
Experiment [9] can be described thus: anti-His antibody binders, primary screen, artefact control for SMM control protein annotation, biochemical, small-molecule microarray, 635 nm fluorescence (AID 1128).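 Note: score merges feature fluorescence with signal-to-noise for each printed compound spot.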 As to conditions: anti-His Alexa647 antibody binding, higher = more signal.
The subject of experiment [10] is Human papillomavirus type 1a E7 protein (residues 1-88). Briefly: HPV1a E7 small-molecule binders, primary screen, biochemical, small-molecule microarray, residues 1-88, 635 nm (AID 1129). The note with it: small-molecule microarray binding, fluorescence 635 nm; higher = more signal.
Experiment [11] addresses Focal adhesion kinase 1 (Homo sapiens) (UniProt Q05397). Briefly: small-molecule microarray binders of FAK, primary screen, biochemical, 635/667 nm fluorescence, BSA, DTT (AID 1130).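 Note: composite of spot emission at 667 nm and signal to noise over triplicate slides.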 The note with it: PTK2 binding, 635 nm fluorescence, higher = more signal.
Experiment [12] has as its system Fibrinogen (Alexa647-labelled). Briefly: fibrinogen binders on compound microarrays, profiling panel, artefact control for SMM control-protein annotation, biochemical, small-molecule microarray, 635/667 nm fluorescence (AID 1131).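 Note: z-score merges 667 nm fluorescence with per-spot signal-to-noise over triplicate slides.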 The note with it: fibrinogen-A647 binding fluorescence, higher = more signal.
For experiment [13], the target named is Follistatin (Homo sapiens) (UniProt P19883). Briefly: follistatin binders on small-molecule microarrays, primary screen, biochemical, small-molecule microarray, 635/667 nm fluorescence (AID 1132). As to conditions: FST binding, 635 nm fluorescence, higher = more signal.
Chain of Follistatin (Homo sapiens) (P19883 whole entry, looked up): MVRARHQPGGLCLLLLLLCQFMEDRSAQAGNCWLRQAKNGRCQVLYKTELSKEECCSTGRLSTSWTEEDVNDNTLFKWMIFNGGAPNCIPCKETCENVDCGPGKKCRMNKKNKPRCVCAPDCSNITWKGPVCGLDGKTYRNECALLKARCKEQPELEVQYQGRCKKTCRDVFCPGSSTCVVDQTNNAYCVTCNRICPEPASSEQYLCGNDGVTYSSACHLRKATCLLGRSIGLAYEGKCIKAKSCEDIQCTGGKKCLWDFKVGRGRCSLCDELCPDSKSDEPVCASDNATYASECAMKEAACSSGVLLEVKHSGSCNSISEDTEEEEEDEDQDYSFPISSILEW
The target of experiment [14] is Fibroblast growth factor 2 (Homo sapiens) (UniProt P09038). Description: FGF2 binders on small-molecule microarrays, primary screen, biochemical, small-molecule microarray, 635/667 nm fluorescence (AID 1133). As to conditions: small-molecule microarray binding, FGF2, fluorescence 635/667; higher = more signal.
Chain of Fibroblast growth factor 2 (Homo sapiens) (P09038 whole entry, looked up): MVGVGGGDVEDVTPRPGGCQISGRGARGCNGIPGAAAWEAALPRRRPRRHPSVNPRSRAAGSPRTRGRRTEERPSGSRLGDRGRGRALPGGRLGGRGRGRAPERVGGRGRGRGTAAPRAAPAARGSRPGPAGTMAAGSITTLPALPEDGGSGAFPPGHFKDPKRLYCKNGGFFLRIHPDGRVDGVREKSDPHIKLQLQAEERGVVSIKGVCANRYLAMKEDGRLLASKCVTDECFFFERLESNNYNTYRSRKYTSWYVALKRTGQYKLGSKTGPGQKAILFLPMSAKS
Experiment [15] in a line: mitochondrial membrane potential change in A549 cells, profiling panel, cell-based, JC-1 fluorescence, basal, 24 h, 100 nL (AID 1138).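 Note: A549 lung adenocarcinoma cells under basal conditions with no added stimulus; test concentration not given here.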 The note with it: higher = more signal.
The subject of another experiment is Lefty1. Description: Lefty1 binders on small-molecule microarrays, primary screen, biochemical, small-molecule microarray, 635/667 nm fluorescence (AID 1139). The note with it: small-molecule microarray binding, fluorescence 635/667; higher = more signal.
The test system of experiment [16] is wheat germ agglutinin (Triticum aestivum), Alexa647-labelled. Briefly: wheat germ agglutinin binders on compound microarrays, profiling panel, artefact control for SMM control-protein annotation, biochemical, small-molecule microarray, 635/667 nm fluorescence (AID 1140).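 Note: score merges 667 nm feature emission with signal to noise over triplicate slides.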 As to conditions: WGA-A647 binding, 635 nm fluorescence, higher = more signal.
For experiment [17], the target named is Luciferin 4-monooxygenase (Photinus pyralis) (UniProt P08659). Briefly: firefly luciferase enzyme inhibitors, primary screen, biochemical, luminescence, purified enzyme, 2006 set (AID 1141).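 Note: cell-free assay with purified firefly luciferase at 100 ng per well in PBS; test concentration not given here.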 As to conditions: SteadyGlo luminescence, 30 min, higher = more signal, called active from +8 up or from −8 down.
Chain of Luciferin 4-monooxygenase (Photinus pyralis) (P08659 whole entry, looked up): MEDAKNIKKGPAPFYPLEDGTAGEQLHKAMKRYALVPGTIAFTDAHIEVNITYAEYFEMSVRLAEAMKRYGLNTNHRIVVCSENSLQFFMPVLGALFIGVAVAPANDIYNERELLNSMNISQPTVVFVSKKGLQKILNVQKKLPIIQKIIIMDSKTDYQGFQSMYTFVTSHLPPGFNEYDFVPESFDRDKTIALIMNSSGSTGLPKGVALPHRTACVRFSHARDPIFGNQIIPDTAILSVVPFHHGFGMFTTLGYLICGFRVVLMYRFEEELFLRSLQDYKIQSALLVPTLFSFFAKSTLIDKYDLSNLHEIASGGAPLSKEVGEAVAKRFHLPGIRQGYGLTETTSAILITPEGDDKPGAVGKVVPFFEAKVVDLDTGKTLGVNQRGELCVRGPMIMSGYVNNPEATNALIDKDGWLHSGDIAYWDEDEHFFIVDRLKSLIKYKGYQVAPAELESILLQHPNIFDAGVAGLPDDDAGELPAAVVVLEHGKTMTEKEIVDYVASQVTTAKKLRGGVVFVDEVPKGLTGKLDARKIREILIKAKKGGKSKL

Structures are written as SMILES. The source made the active and inactive calls.

Chain of Focal adhesion kinase 1 (Homo sapiens) (Q05397 whole entry, looked up): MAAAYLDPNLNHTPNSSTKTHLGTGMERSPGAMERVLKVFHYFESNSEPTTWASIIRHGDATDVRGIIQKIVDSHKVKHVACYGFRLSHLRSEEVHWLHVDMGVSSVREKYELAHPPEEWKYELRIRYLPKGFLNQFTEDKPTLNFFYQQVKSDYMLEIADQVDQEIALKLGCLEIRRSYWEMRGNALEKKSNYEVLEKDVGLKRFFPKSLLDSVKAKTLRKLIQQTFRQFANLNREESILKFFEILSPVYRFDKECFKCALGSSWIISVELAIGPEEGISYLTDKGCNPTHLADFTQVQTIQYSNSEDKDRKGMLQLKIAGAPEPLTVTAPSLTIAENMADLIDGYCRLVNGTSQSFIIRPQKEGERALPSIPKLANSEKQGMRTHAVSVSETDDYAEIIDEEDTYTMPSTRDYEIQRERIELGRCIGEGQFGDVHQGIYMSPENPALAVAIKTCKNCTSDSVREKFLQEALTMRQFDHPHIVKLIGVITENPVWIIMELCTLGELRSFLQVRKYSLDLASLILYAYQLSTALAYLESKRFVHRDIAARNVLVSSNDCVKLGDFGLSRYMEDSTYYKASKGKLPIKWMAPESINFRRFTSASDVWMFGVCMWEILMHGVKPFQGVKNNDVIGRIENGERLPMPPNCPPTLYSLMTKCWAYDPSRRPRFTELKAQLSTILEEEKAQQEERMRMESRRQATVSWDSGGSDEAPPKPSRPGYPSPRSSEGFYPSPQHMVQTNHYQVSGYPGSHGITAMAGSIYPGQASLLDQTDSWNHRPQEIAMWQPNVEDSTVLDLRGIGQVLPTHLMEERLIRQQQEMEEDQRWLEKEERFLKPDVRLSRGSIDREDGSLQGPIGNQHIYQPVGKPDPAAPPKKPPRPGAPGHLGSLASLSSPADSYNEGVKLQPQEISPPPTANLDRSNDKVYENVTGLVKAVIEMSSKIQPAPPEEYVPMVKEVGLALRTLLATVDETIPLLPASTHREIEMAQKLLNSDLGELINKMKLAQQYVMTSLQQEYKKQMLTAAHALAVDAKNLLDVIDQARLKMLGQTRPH
Chain of Concanavalin-A (Canavalia ensiformis) (P02866 whole entry, looked up): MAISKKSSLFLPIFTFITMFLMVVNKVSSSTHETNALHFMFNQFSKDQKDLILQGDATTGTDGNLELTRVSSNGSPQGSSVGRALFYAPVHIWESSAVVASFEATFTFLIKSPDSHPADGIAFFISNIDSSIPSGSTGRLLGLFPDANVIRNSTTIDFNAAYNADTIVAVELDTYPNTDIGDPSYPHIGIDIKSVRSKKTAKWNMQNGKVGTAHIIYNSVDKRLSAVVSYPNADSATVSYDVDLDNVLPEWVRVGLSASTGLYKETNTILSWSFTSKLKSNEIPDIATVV
Chain of Albumin (Bos taurus) (P02769 whole entry, looked up): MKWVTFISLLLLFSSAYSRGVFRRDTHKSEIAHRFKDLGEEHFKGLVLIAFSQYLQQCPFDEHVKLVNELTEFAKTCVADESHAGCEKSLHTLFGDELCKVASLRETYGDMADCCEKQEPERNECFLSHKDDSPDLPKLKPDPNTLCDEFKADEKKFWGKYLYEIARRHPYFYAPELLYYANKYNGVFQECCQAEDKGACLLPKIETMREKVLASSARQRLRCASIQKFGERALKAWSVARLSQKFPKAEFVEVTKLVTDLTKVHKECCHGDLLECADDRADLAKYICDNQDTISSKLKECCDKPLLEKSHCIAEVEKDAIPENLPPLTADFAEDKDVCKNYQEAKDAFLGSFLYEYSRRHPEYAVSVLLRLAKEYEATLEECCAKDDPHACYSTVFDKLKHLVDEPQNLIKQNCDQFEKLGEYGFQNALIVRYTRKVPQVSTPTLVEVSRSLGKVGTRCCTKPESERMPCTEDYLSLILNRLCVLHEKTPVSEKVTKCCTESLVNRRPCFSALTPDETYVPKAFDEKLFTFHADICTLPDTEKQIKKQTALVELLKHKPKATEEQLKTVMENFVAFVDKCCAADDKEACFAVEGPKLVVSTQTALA

With `CCCNC(=O)OC[C@H]1O[C@H](CCON=C2c3cc(OC)ccc3O[C@H](c3cccc(OC)c3)[C@H]2O)C=C[C@@H]1Oc1ccc(OC)cc1`, the composite z-score with Albumin (Bos taurus) was determined as 0.491; in experiment [2], 0.219; in experiment [3], 0.0889; in experiment [4] it was 0.137; in experiment [5], 1.24; in experiment [6], 0.812. For the same compound, the composite z-score with Sam68 (KHDRBS1) was found to be 0.956; in experiment [7] it was 0.366; in experiment [8], 0.493; in [9] it was 2.07; in experiment [10], 0.824; in [11] it was 0.222. Further, the composite z-score in experiment [12] came to 0.618; in experiment [13], 0.418; in [14] it was 1.11; in the experiment with Lefty1 it was 0.292; in [16] it was 0.228. Also, the composite Z-score in experiment [1] was 3.22 (inactive). Also, the z-score in [15] is 1.2; in experiment [17] it was 0.652 (inactive).
As to `CC(CCC(=O)OC[C@H]1O[C@H](C#Cc2ccccc2)C=C[C@@H]1Oc1ccc(C)cc1)=NO[C@H](C)c1cn([C@@H]2COC[C@H]2O)nn1`, the composite z-score was -0.115 with Albumin (Bos taurus); -0.0697 in [2]; -0.125 in [3]; -0.129 in experiment [4]; -0.235 in experiment [5]; 0.0502 in [6]. Besides, the composite z-score is -0.0882 in the experiment on Sam68 (KHDRBS1); 0.308 in [7]; -0.785 in experiment [8]; 0.254 in [9]; -0.0794 in experiment [10]; 0.0652 in [11]. Also, the composite z-score was 0.666 in experiment [12]; 0.273 in experiment [13]; 0.162 in experiment [14]; 0.317 in the experiment with Lefty1; 0.299 in experiment [16]. Further, the composite Z-score in experiment [1] was -0.166 (inactive). Moreover, the z-score was -0.262 in [15] and -2.18 (inactive) in experiment [17].
For the compound `CC(C)(C)N1C(=O)[C@H]2[C@H]3[C@H](O)[C@H](O)CC(=NNC(=O)OCc4ccccc4)[C@@H]3CC[C@H]2C1=O`, the composite z-score in the experiment with Albumin (Bos taurus) was 0.303; in [2], 0.073; in [3] it was -0.0515; in experiment [4], 0.0243; in experiment [5], 0.728; in experiment [6], 0.3. Further, the composite z-score amounted to 0.692 with Sam68 (KHDRBS1); 0.397 in experiment [7]; 0.87 in [8]; 0.0938 in [9]; 0.486 in experiment [10]; 0.32 in experiment [11]. Further, the composite z-score turned out to be 0.459 in experiment [12]; 0.258 in [13]; 0.704 in [14]; 0.34 in the experiment with Lefty1; 0.433 in experiment [16]. The composite Z-score in experiment [1] is -0.151 (inactive). The figures for the z-score in experiment [15] and in [17] were -0.202 and -0.728 (inactive), respectively.
`C[C@H]1CC[C@H]2C(=O)OC(COc3ccc(C(C)(C)C)cc3)CN2[C@@H]1c1ccc(Br)cc1` (stereo not given in full): the composite z-score was 0.654 with Albumin (Bos taurus); -0.165 in experiment [2]; -0.189 in experiment [3]; 0.267 in experiment [4]; 1.42 in experiment [5]; 0.2 in [6]. Further, the composite z-score was determined as 0.961 in the experiment on Sam68 (KHDRBS1); 0.186 in experiment [7]; 1.02 in experiment [8]; 0.148 in experiment [9]; 1.15 in experiment [10]; 0.29 in experiment [11]. The composite z-score came to 0.819 in experiment [12]; 0.312 in experiment [13]; 0.118 in experiment [14]; 0.334 in the experiment with Lefty1; 0.264 in experiment [16]. The composite Z-score in experiment [1] was 0.455 (inactive). Further, the z-score is 1.28 in experiment [15] and -1.37 (inactive) in experiment [17].
Take `CC(CCN1CCCc2nc(C)c(C)cc21)=NO[C@H](C)c1cn([C@@H]2COC[C@H]2O)nn1`: the composite z-score was -0.392 with Albumin (Bos taurus); 0.106 in experiment [2]; -0.0741 in [3]; 0.25 in experiment [4]; -0.205 in experiment [5]; 0.58 in experiment [6]. The composite z-score came to 1.32 with Sam68 (KHDRBS1); 0.854 in experiment [7]; 0.351 in experiment [8]; 0.652 in experiment [9]; 0.793 in experiment [10]; 1.19 in experiment [11]. Further, the composite z-score in [12] came out at 0.704; in [13] it was 0.622; in experiment [14], 0.743; with Lefty1 it was 0.764; in [16] it was 0.205. For the same compound, the composite Z-score in [1] is 0.37 (inactive). In addition, the z-score in experiment [15] is -0.0769; in experiment [17], 0.711 (inactive).
On to `CCO[C@H](c1cc(OC)cc([N+](=O)[O-])c1OC)[C@H](C)[C@@H](OC)[C@H](C)C=CCC(=O)OC`, for which the composite z-score in the experiment with Albumin (Bos taurus) was 0.825; in [2], -0.0947; in experiment [3], -0.0907; in [4], 0.725; in [5], 0.0657; in [6], -0.0242. Besides, the composite z-score in the experiment on Sam68 (KHDRBS1) was 0.724; in experiment [7], -0.0602; in [8], 0.666; in experiment [9] it was -0.406; in experiment [10] it was 0.257; in experiment [11], 0.115. The composite z-score is 0.949 in experiment [12]; 0.0822 in [13]; 0.183 in experiment [14]; -0.125 with Lefty1; 0.298 in [16]. In addition, the composite Z-score in [1] was 0.179 (inactive). Further, the z-score was 0.163 in experiment [15] and 0.114 (inactive) in experiment [17].
